Data from PubChem BioAssay (Tox21).
Results filed as inconclusive are left out. The source holds several records for some structures; these can differ, active in one and inactive in another. The source made the active and inactive calls. Unless noted, calls follow the shape of the dose curve; as a rule, active = well fitted curve in the direction sought with a large enough effect in the repeat runs; inconclusive = weak or mixed curves; inactive = flat fitted curve, though single readings scatter. Residues, ends and D or L forms follow the SMILES beside them.

Columns and labels:
[1] = qHTS assay to test for compound auto fluorescence at 535 nm (green) in HEK293 cells (AID 720680)
[2] = qHTS assay to test for compound auto fluorescence at 460 nm (blue) in HEK293 cell free culture (AID 720681)
In short: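 Blue fluorescence (Ex 405/Em 460 nm, triamterene-equivalent) was read immediately after pin transfer of compound or DMSO into medium (DMEM, 10% FBS) without cells.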

[3] = qHTS assay to test for compound auto fluorescence at 535 nm (green) in HEK293 cell free culture (AID 720682)
In short: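 Steps: dispense DMEM/10% FBS into empty wells; pin in compound or DMSO; measure fluorescence at 485/535 nm. Values are fluorescein equivalents.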

[4] = qHTS assay to test for compound auto fluorescence at 590 nm (red) in HEK293 cell free culture (AID 720683)
In short: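 Red-channel autofluorescence of compounds in culture medium (DMEM, 10% FBS), no cells, measured at 540/590 nm. Rose Bengal sodium is the reference fluorophore for equivalence.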

[5] = qHTS assay to test for compound auto fluorescence at 590 nm (red) in HepG2 cell free culture (AID 720684)
In short: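 No cells present: MEM + 10% FBS only. Compound pinned in, red label read (540/590 nm). Activity = fluorescence equivalent to Rose Bengal sodium.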

[6] = qHTS assay to test for compound auto fluorescence at 460 nm (blue) in HepG2 cell free culture (AID 720685)
In short: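 Cell-free plates of MEM plus 10% FBS received 23 nL compound or DMSO vehicle; blue-channel (405/460 nm) intensity scored against triamterene as reference fluorophore.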

[7] = qHTS assay to test for compound auto fluorescence at 535 nm (green) in HepG2 cell free culture (AID 720686)
[8] = qHTS assay to test for compound auto fluorescence at 460 nm (blue) in HepG2 cells (AID 720687)
In short: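 Blue-channel autofluorescence (Ex/Em 405/460 nm, triamterene-equivalent) was measured after 1 hr compound exposure at 37 C, 5% CO2. Cells were HepG2, plated overnight at 37 C in MEM plus 10% FBS.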

[9] = biological target: Glucocorticoid receptor (Homo sapiens) (UniProt P04150); assay: qHTS assay to identify small molecule agonists of the glucocorticoid receptor (GR) signaling pathway (AID 720691; active = well fitted activation curve with a large enough effect in the signal ratio in the repeat runs, not every such curve was filed as active; the % refers to the signal ratio; also: potency is read from the fitted curve at half-maximal effect)
In short: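 Compounds in DMSO, alongside positive controls, were added to GR-bla HeLa reporter cells and incubated 18 h at 37 C; GRE-driven beta-lactamase was detected by fluorescence after 2 h with FRET substrate at room temperature.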

[10] = biological target: Glucocorticoid receptor (Homo sapiens) (UniProt P04150); assay: qHTS assay to identify small molecule antagonists of the glucocorticoid receptor (GR) signaling pathway (AID 720692; active = well fitted inhibition curve with a large enough effect in the signal ratio in the repeat runs, not every such curve was filed as active; the % refers to the signal ratio)
In short: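 In a 1536-well cell format, compounds were added 4 h after seeding GR-bla HeLa cells, together with dexamethasone at 5 nM final; reporter activity was measured by FRET-substrate fluorescence following 18 h at 37 C.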

Measured: Potency

Chain of Glucocorticoid receptor (Homo sapiens) (P04150 whole entry, looked up): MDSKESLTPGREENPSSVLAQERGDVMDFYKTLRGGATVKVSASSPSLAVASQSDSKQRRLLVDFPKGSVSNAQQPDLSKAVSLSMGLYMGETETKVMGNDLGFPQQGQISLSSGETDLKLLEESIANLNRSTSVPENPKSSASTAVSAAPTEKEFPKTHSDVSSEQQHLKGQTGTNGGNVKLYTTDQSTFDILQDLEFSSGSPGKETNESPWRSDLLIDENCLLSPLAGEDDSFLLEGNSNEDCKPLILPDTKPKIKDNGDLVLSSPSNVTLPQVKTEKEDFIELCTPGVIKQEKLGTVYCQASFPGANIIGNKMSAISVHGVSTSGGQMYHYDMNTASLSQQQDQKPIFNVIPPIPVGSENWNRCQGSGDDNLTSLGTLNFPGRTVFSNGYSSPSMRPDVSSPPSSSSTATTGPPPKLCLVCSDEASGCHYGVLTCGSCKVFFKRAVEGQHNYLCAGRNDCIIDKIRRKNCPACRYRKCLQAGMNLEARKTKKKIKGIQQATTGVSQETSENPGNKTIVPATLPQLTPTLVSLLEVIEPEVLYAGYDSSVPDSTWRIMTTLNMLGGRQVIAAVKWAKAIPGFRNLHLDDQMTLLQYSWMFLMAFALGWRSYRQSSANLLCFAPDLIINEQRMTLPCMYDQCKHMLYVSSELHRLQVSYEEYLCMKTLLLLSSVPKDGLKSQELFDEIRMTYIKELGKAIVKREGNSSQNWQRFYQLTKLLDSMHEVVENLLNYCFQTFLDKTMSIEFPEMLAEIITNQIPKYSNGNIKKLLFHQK

NC(N)=NC(=O)c1nc(Cl)c(N)nc1N
inactive: all assays above

CCCCCCCCCCCCCCCC(=O)O
not listed: [6]
inactive: all other assays above

O=c1ccc2ccccc2o1
not listed: [6] | [9] | [10]
inactive: all other assays above

CCCNC(=O)NS(=O)(=O)c1ccc(Cl)cc1
not listed: [6]
inactive: all other assays above

O=C(c1ccccc1)C(O)c1ccccc1 (stereo not drawn)
not listed: [6]
inactive: all other assays above

CCOc1ccc(NC(=O)CC(C)O)cc1 (stereo not drawn)
not listed: [6] | [9] | [10]
inactive: all other assays above

CCCN(CCC)S(=O)(=O)c1ccc(C(=O)O)cc1
not listed: [6]
inactive: all other assays above

CCCC(CCC)C(=O)O
not listed: [6]
inactive: all other assays above

Cc1ccc(O)cc1
not listed: [6]
inactive: all other assays above

CC(C)(Oc1ccc(C2CC2(Cl)Cl)cc1)C(=O)O (stereo not drawn)
not listed: [6]
inactive: all other assays above

CCCCOC(=O)CC(CC(=O)OCCCC)(OC(C)=O)C(=O)OCCCC
not listed: [6]
inactive: all other assays above

CCCCC(CC)COC(=O)/C=C/c1ccc(OC)cc1 (stereo not drawn)
not listed: [6]
inactive: all other assays above

NNC(=O)c1ccncc1
not listed: [6]
inactive: all other assays above

O=C(O)CCC(=O)O
not listed: [6] | [9] | [10]
inactive: all other assays above

CC1(C)[C@@H]2CC[C@@]1(C)C(=O)C2
not listed: [6]
inactive: all other assays above

Cc1ccc(S(=O)(=O)NC(=O)NN2CCCCCC2)cc1
not listed: [6]
inactive: all other assays above

CCC1(c2ccccc2)C(=O)NCNC1=O
not listed: [6]
inactive: all other assays above

O=C(O)c1cccc([N+](=O)[O-])c1
not listed: [6]
inactive: all other assays above

O=C(C1CCCCC1)N1CC(=O)N2CCc3ccccc3C2C1 (stereo not drawn)
not listed: [6]
inactive: all other assays above

O=C(O)c1cc(N=Nc2ccc(S(=O)(=O)Nc3ccccn3)cc2)ccc1O
not listed: [6]
inactive: all other assays above

O=S(=O)(O)c1ccc2cc(O)ccc2c1
not listed: [6]
inactive: all other assays above

COC(=O)[C@H](Cc1ccccc1)NC(=O)[C@@H](N)CC(=O)O (H-Asp-Phe-OMe)
not listed: [6]
inactive: all other assays above

O=C(O)CCCCC(=O)O
not listed: [6]
inactive: all other assays above

N=C(N)c1ccc(OCCCCCOc2ccc(C(=N)N)cc2)cc1
not listed: [6] | [10]
inactive: all other assays above

CC(O)CN(CCN(CC(C)O)CC(C)O)CC(C)O (stereo not drawn)
not listed: [6]
inactive: all other assays above

Cc1ccc(C)c(OCCCC(C)(C)C(=O)O)c1
not listed: [6] | [9] | [10]
inactive: all other assays above

CC(O)C(=O)O (stereo not drawn)
not listed: [6] | [9] | [10]
inactive: all other assays above

Cc1noc(NS(=O)(=O)c2ccc(N)cc2)c1C
not listed: [6] | [9] | [10]
inactive: all other assays above

Nc1ccc(S(=O)(=O)Nc2nccs2)cc1
not listed: [6]
inactive: all other assays above

O=C(c1ccccc1)c1ccccc1
not listed: [6]
inactive: all other assays above

Cn1c(=O)c2[nH]cnc2n(C)c1=O
not listed: [6] | [9] | [10]
inactive: all other assays above

Nc1ccc(C(=O)O)cc1
not listed: [6]
inactive: all other assays above

OCCc1ccccc1
not listed: [6] | [9] | [10]
inactive: all other assays above

c1ccc2[nH]ccc2c1
not listed: [6]
inactive: all other assays above

O=C(O)CCCCCCCC(=O)O
not listed: [6] | [9] | [10]
inactive: all other assays above

Cc1cc(=O)[nH]c(=S)[nH]1
23.9 µM (active) and inactive: [9]
not listed: [6]
inactive: all other assays above

Oc1ccc(/C=C/c2cc(O)cc(O)c2)cc1
not listed: [6] | [9] | [10]
inactive: all other assays above
